# The sample as a whole holds a higher share of hits than the screen did.
# L3MBTL1 inh: L3MBTL1 (human) inhibition; Q9Y468; AlphaScreen L3MBTL1–H3K9me1 peptide binding; Potency, µM (top dose mostly 57.1 µM), inactives show top-dose activity, negative = inhibition, most hits filed as inhibitors; hit rate 0.66% among 230,000; AID 485360; note: nearly all actives have a fitted effect of over 60% in size
#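 AlphaScreen assay: L3MBTL1 (50 nM final) was preincubated 30 min at room temperature with biotinylated H3(1-15)K9me1 peptide (75 nM final), then 30 min with library compounds; streptavidin donor and nickel chelate acceptor beads (10 ug/mL final) added, 30 min dark.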
# JMJD2E inh: inhibitors of human JMJD2E histone demethylase; B2RXH2; JMJD2E catalytic domain, FDH-coupled NADH fluorescence (FDH is formaldehyde dehydrogenase); Potency, µM (top dose mostly 57.1 µM), for inactives: at the highest dose activity change, negative = inhibition, hits mostly inhibitors; hit rate 1.6% among 230,000; AID 2147; active = well fitted inhibition curve with a large enough effect, not every such curve was filed as active; inconclusive = small, poorly fitted or top-dose-only effect, or another doubt; inactive = no such curve, though single readings can be large or run the other way;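 note: 0% = wells with enzyme and -100% = buffer wells without enzyme; nearly all actives have a fitted effect of over 50% in size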
# RECQ1 inh-1: blocks DNA unwinding by human RECQ1; P46063; RECQ1 DNA unwinding, red fluorescence kinetic read; Potency, µM (titrated, usually from 57.3 µM), without a hit: at the highest dose activity, negative = inhibition, usual class: inhibitors; hit rate 0.54% among 240,000; AID 2549;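 note: plate controls were vehicle for no effect and no enzyme for full effect; nearly all actives have a fitted effect of over 30% in size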
# Target sequence (P46063 whole entry, looked up): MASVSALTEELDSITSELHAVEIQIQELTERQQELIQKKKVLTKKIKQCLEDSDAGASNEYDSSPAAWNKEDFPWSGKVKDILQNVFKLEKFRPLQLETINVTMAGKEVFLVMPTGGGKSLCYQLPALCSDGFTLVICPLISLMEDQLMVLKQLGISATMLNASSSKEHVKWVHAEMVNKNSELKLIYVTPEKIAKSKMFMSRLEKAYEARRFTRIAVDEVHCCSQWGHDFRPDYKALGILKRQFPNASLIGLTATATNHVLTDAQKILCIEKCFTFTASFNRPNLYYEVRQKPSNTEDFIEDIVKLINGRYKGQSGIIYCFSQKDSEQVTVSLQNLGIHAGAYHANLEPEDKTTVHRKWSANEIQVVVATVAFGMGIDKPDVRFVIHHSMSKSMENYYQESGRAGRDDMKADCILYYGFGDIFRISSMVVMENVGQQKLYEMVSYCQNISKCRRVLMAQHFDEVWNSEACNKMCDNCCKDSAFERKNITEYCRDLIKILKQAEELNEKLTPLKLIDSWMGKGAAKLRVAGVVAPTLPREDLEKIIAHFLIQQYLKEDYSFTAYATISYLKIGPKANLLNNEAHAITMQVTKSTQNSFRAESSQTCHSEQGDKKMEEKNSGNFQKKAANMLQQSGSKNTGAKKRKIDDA
#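 RECQ1T1 50 nM; forked duplex (20 bp + 30-nt ss tails) 200 nM, ATP 2 mM final; pH 8.0, 2 mM MgCl2, 2.5 ug/ml poly(dI-dC); 15 min compound preincubation; discontinuous kinetic read over 2 h at RT.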
# BLM helicase inh: blocks DNA unwinding by human BLM helicase | P54132 | recombinant BLM DNA unwinding, fluorescence dequenching | Potency, µM (series often up to 56.1 µM), for the others: at the top dose activity change, negative = inhibition, actives largely listed as inhibitors | hit rate 0.2% among 350,000 | AID 2528;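 note: plate controls were vehicle for no effect and no enzyme for full effect; nearly all actives have a fitted effect of over 35% in size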
# APE1 inh: APE1 (human) endonuclease inhibition | P27695 | recombinant APE1, TAMRA/BHQ-2 abasic DNA cleavage fluorescence | Potency, µM (doses to about 65.8 µM), inactives show at the highest dose activity change, negative = inhibition, actives largely listed as inhibitors | hit rate 0.35% among 350,000 | AID 2517;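 note: plate controls were vehicle for no effect and reference inhibitor for full effect; nearly all actives have a fitted effect of over 55% in size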
#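 Substrate: short duplex with […] THF abasic site, 5'-TAMRA and 3'-BHQ-2, 50 nM final. APE1 at 0.75 nM, preincubated 15 min RT with compound. Fluorescence increase from first to third read measured activity.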
# RECQ1 inh conf: confirmation of human RECQ1 helicase inhibitors; RECQ1 helicase DNA unwinding, fluorescence; AID 2708; hit rate 28% among 610; shares compounds with RECQ1 inh-1; Potency, µM (series often up to 229 µM), without a hit: at the top dose activity change, negative = inhibition, most hits filed as inhibitors; note: nearly all actives have a fitted effect of over 45% in size
# ADP FP counter: displaces ADP in a fluorescence polarization counter-screen for RECQ1 hits; shares compounds with RECQ1 inh-1; ADP fluorescence polarization displacement counterscreen; Potency, µM (doses to about 228 µM), for inactives: at the top dose activity change, negative = inhibition, usual class: inhibitors; hit rate 27% among 530; AID 2711; note: nearly all actives have a fitted effect of over 45% in size
# RECQ1 inh-2: confirmation of human RECQ1 helicase inhibitors. shares compounds with RECQ1 inh-1. recombinant RECQ1 DNA unwinding, red fluorescence. Potency, µM (highest dose often 119 µM), for the others: top-dose activity, negative = inhibition, hits mostly inhibitors. hit rate 15% among 1,100; note: nearly all actives have a fitted effect of over 50% in size
# Starred values were filed as active, the others as inactive; i = inactive; ? = inconclusive; . = no result given; ! = repeats disagree; [ ] = dose if it differs, or a comment. Unless noted, calls come from the whole dose curve; as a rule, active = well fitted curve in the direction sought with a large enough effect; inconclusive = small, poorly fitted or top-dose-only effect, or another doubt; inactive = no such curve, though single readings can be large; an effect the other way counts as inactive or inconclusive. Unless noted, % is set by controls: 0 for no effect and ±100 for the full control effect; potency is the fitted concentration of half-maximal effect.
SMILES,L3MBTL1 inh,JMJD2E inh,RECQ1 inh-1,BLM helicase inh,APE1 inh,RECQ1 inh-2,others
CCCc1cc(=O)[nH]c(SCC(=O)Nc2ccc3c(c2)CCC3)n1,5%,4%,-8%,0%,-1%,.,
CCS(=O)(=O)N1Cc2ccccc2CC1C(=O)Nc1ncc(C)s1 (centres undefined),4%,2%,-13%,-3%,-1%,.,
CN(c1ccccc1)S(=O)(=O)c1cccc(NC(=O)c2cccc(C#N)c2)c1,-1%,.,.,.,-9%,.,
O=C(c1cc(=O)[nH]c2ccccc12)N1CCN(S(=O)(=O)c2ccc(Cl)cc2)CC1,4%,.,.,.,-15%,.,
CC(=O)c1ccc(OCC(O)CN2CC(C)OC(C)C2)cc1 (centres undefined),4%,0%,1%,-2%,-2%,.,
CC(=O)NC1CCCc2c1cnn2-c1ccc(C(C)(C)C)cc1 (centres undefined),3%,.,.,0%,14%,.,
COC(=O)[C@@]1(Cc2ccc(OC)cc2)[C@H]2c3cc(C(=O)N(C)C)n(Cc4nc5ccccc5[nH]4)c3C[C@H]2CN1C(=O)c1ccccc1,.,?,-5%,-6%,-4%,.,
COc1ccc(CCC(=O)Nc2ccc(C)c(S(=O)(=O)N(C)C)c2)cc1OC,0%,2%,-15%,0%,19%,.,
CCn1c(CSc2nnc(-c3ccncc3)n2CCOC)nc2cc(C(=O)O)ccc21,6%,-4%,22µM*,-10%,-8%,-178%,RECQ1 inh conf=56µM*;ADP FP counter=4.5µM*
O=C1c2cccnc2C(=O)N1CO,-2%,0%,10%,0%,2%,.,
C=C(C)C(=O)Nc1cccc(C2=NOC3(C2)C[C@@H](C(N)=O)N(C(=O)c2cc([N+](=O)[O-])cc([N+](=O)[O-])c2)C3)c1 (some centres undefined),.,2%,-21%,-2%,7%,.,
Cc1ccc(C2=NC(=O)/C(=C/c3cc(O)c(O)c(Br)c3)S2)cc1,.,13µM*,3.5µM*,3.5µM*,2µM*,6.3µM*,RECQ1 inh conf=22µM*
CC1(C)CC(=O)/C(=C(\O)CCCN2C(=O)c3ccccc3C2=O)C(=NCC(=O)O)C1,.,5%,i,0%,15%,.,RECQ1 inh conf=-2%;ADP FP counter=2%
O=C(/C=C/c1ccco1)NC(=S)Nc1ccc(Cl)cn1,.,?,25µM*,-10%,?,-22%,
COC(=O)CC[C@@H](C(=O)O)N1C(=O)c2ccccc2C1=O,.,6%,-7%,1%,-1%,.,
CN1/C(=C\C(=O)COC(=O)CNC(=O)c2ccccc2F)C(C)(C)c2ccccc21,0%,?,-8%,-1%,-4%,.,
Cc1ccc2c(=O)cc(C(=O)Nc3sc4c(c3C(=O)NCC3CCCO3)CCCC4)oc2c1 (centres undefined),.,.,.,-2%,.,.,
O=C(CCN1CCCCC1)NCNC(=O)CCN1CCCCC1,-10%,7%,-4%,0%,-1%,.,
Cc1ccc(C2=CC(C)(c3ccc(C)cc3)Nc3nc(C(F)(F)F)nn32)cc1 (centres undefined),-5%,-2%,?,-4%,13%,-15%,
Cc1nnsc1C(=O)NC1CCCc2c1cnn2-c1ccc(F)cc1F (centres undefined),.,.,.,-1%,20%,.,
COc1ccccc1NC(=O)c1ccc(-c2nc(COc3ccc(C)cc3)c(C)o2)cc1,.,.,.,-9%,.,.,
COc1ccc2c(c1)Cc1sc(NC(=O)c3cccs3)nc1-2,-21%[11.4 µM],11µM*,?,-20%,-13%,17%,
Cc1nnc(N2CCCC(C(=O)Nc3ccccc3C(F)(F)F)C2)c2nn(-c3ccccc3)c(C)c12 (centres undefined),.,.,.,56%,.,.,
CCN1/C(=C/c2ccc3ccccc3[n+]2CC)C=Cc2ccccc21,.,3%,?,-9%,-4%,50µM*,
CC(=O)c1ccc(N2CCN(C(=O)c3ccc(Cl)c(NC4=NC5CS(=O)(=O)CC5S4)c3)CC2)cc1 (centres undefined),.,.,.,0%,51%,.,
SMILES,L3MBTL1 inh,JMJD2E inh,RECQ1 inh-1,BLM helicase inh,APE1 inh,RECQ1 inh-2,others
Cc1cc(C)c2cc(CN(CCCN(C)C)C(=S)NCc3ccccc3)c(=O)[nH]c2c1,-9%,?,-5%,5%,0%,.,
O=C(CSc1ccc(-c2ccco2)nn1)NCCc1ccccc1,.,?,40µM*,-26%,?,-14%,
O=c1oc2ccccc2c2oc3cc(O)c(O)cc3c12,?,28µM*,25µM*,10µM*!,?,35µM*,
CCOC(=O)CSC1=C(C#N)C(c2ccc(C)s2)CC(=O)N1 (centres undefined),-3%,0%,-7%,-1%,-2%,.,
CC(C)Oc1ccc(C(CC(=O)NCCCN(C)C)c2ccc(F)cc2)cc1 (centres undefined),7%,7%,-7%,1%,-11%,.,
CCOC(=O)c1c(NC(=O)/C=C/C(=O)O)sc(C)c1-c1ccc(C(C)(C)C)cc1,-7%[11.4 µM],-3%,?,-12%,8%,50µM*,
COc1ccc(-n2c(C)cc(/C=C/c3nc(O)c([N+](=O)[O-])c(=O)[nH]3)c2C)cc1,?,3%,?,-25%,?,?,
CCN1C(=O)C(CC(=O)NC)N(NC(=O)c2ccccc2)C1=S (centres undefined),29%,8%,i,4%,?,.,
CCOC(=O)c1c(-c2cccc3ccccc23)csc1NC(=O)C1C2CCC(O2)C1C(=O)O (centres undefined),-5%,?,-1%,-3%,1%,.,
CCOc1ccccc1CNC(=O)C1CCN(S(=O)(=O)c2c(C)noc2/C=C/c2ccc(C)cc2)CC1,.,.,.,-1%,.,.,
COC(=O)Cn1c(Cc2ccccc2)nc2ccccc21,3%,.,.,-4%,16%,.,
O=C(O)CC/C(=C\c1ccc(N2CCCC2)c([N+](=O)[O-])c1)c1nc2ccccc2s1,-26%,8%,?,?,?,?,
CCN(CC)c1cccc(OC2=NS(=O)(=O)c3ccccc32)c1,-3%,?,?,-4%,15%,-22%,
Nc1ccc(N2CCOCC2)c2nonc12,?,24%,?,32µM*,?,0%,
COc1ccc(OCCC(=O)NCCN2CCOCC2)cc1,4%,13%,-4%,-1%,1%,.,
O=C(COc1cccc([N+](=O)[O-])c1)N/N=C/c1ccco1,-11%,1%,i,-10%,?,.,
